Data: PubChem BioAssay (NCATS)
Values without a mark were called inactive. Inconclusive results are not listed. The source made the active and inactive calls. Calls come from the whole dose curve; as a rule, active = well fitted curve in the direction sought with a large enough effect; inconclusive = small, poorly fitted or top-dose-only effect, or another doubt; inactive = no such curve, though single readings can be large; an effect the other way counts as inactive or inconclusive.

target: Tyrosine-protein kinase Yes (Homo sapiens) (UniProt P07947); assay: qHTS for small molecule inhibitors of Yes1 kinase: Primary Screen (AID 686947); details: Yes1 kinase biochemical qHTS inhibition; series mostly up to 76.9 µM; activity change, negative = inhibition: at the top concentration; note: nearly all actives have a fitted effect of over 60% in size; note: potency is the fitted concentration of half-maximal effect;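 for activity change, negative = inhibition: plate controls were DMSO with enzyme for no effect and no-enzyme DMSO wells for full effect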
Method in brief: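 ADP-Glo luminescence readout; final 4 nM Yes1, 0.1 mM ATP, 0.3 mg/mL poly(E4Y), Tris pH 7.5, MgCl2, DTT, Brij-35. 20 min compound preincubation, 60 min reaction at RT. Normalized to DMSO wells with and without enzyme.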

Chain of Tyrosine-protein kinase Yes (Homo sapiens) (P07947 whole entry, looked up): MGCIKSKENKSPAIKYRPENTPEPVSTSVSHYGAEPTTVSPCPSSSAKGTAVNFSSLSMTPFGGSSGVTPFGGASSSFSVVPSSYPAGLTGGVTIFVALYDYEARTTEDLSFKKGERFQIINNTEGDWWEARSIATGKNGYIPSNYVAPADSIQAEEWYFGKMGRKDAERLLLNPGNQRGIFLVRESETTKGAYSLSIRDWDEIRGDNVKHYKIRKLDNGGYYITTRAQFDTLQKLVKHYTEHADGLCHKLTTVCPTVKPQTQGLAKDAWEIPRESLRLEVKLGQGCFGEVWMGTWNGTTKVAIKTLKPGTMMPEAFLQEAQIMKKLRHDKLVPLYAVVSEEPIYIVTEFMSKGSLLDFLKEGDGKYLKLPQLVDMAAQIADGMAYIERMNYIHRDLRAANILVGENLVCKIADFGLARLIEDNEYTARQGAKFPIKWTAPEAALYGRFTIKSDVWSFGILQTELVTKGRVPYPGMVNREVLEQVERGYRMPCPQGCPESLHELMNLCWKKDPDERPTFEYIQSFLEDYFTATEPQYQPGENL

Row | Compound | activity change, negative = inhibition | Potency
1 | Cn1ccc2cc3c(cc21)CCN3C(=O)Nc1cccnc1 | 27.5% | –
2 | CC1(CN2CCC(n3c(=O)[nH]c4ccccc43)CC2)OCc2ccccc2-n2cccc21 (configuration not stated) | -4.5% | –
3 | CN(C)C(=N)N=C(N)N | 12.3% | –
4 | Cc1ccc(-c2cc(C(F)(F)F)nn2-c2ccc(S(N)(=O)=O)cc2)cc1 | 10.5% [at 154 µM] | –
5 | COc1ccc(CCN(C)CCCC(C#N)(c2ccc(OC)c(OC)c2)C(C)C)cc1OC (configuration not stated) | – | inactive
6 | O=C1c2c(O)ccc(O)c2C(=O)c2c(NCCNCCO)ccc(NCCNCCO)c21 | – | 34.5 µM (active)

system: not listed separately; assay: qHTS for small molecule inhibitors of Yes1 kinase: Counter Assay (AID 686950); details: series mostly up to 76.9 µM; activity change, negative = inhibition: at the top concentration;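 note: no kinase present so only ADP-Glo detection of a fixed ADP amount is tested; luminescence from ADP-Glo reporting ADP in a fixed ATP and ADP mixture; 0% = DMSO wells with ATP plus ADP and -100% = ATP-only wells without ADP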
Method in brief: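 Enzyme-free ADP-Glo interference check: compounds were preincubated 20 min in buffer, then an ATP/ADP mix (0.08 mM ATP, 0.02 mM ADP final) was added for 60 min at room temperature before two-step ADP-Glo luminescence detection.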

Row | Compound | activity change, negative = inhibition | outcome
7 | Cn1ccc2cc3c(cc21)CCN3C(=O)Nc1cccnc1 | -4.83% | –
8 | Cc1cn([C@H]2C[C@H](N=[N+]=[N-])[C@@H](CO)O2)c(=O)[nH]c1=O | 0.443% | –
9 | CC1(CN2CCC(n3c(=O)[nH]c4ccccc43)CC2)OCc2ccccc2-n2cccc21 (configuration not stated) | 3.53% | –
10 | CN(C)C(=N)N=C(N)N | 4.38% | –
11 | CC[C@@]1(O)C(=O)OCc2c1cc1n(c2=O)Cc2cc3c(CN(C)C)c(O)ccc3nc2-1 | -0.118% | –
12 | O=c1c(O)c(-c2ccc(O)c(O)c2)oc2cc(O)cc(O)c12 | -3.96% | –
13 | O=c1c(-c2ccc(O)cc2)coc2cc(O)cc(O)c12 | -4.54% | –
14 | Cc1ccc(-c2cc(C(F)(F)F)nn2-c2ccc(S(N)(=O)=O)cc2)cc1 | 2.46% [at 154 µM] | –
15 | COc1ccc(CCN(C)CCCC(C#N)(c2ccc(OC)c(OC)c2)C(C)C)cc1OC (configuration not stated) | – | inactive
16 | O=C1c2c(O)ccc(O)c2C(=O)c2c(NCCNCCO)ccc(NCCNCCO)c21 | -17.2% | –
17 | CS(=O)(=O)CCNCc1ccc(-c2ccc3ncnc(Nc4ccc(OCc5cccc(F)c5)c(Cl)c4)c3c2)o1 | 2.74% | –
